The text below walks through data of PubChem BioAssay (NCATS).

Several values for one entry are separate records, joined by “and”; a condition that tells them apart may be missing. Equal values may be shown once. Results filed as inconclusive are left out. Values without a mark were called inactive. Activity calls are given as the source filed them. The call rests on the fitted dose curve; in most records, active means well fitted curve in the direction sought with a large enough effect; inconclusive means small, poorly fitted or top-dose-only effect, or another doubt; inactive means no such curve, though single readings can be large; an effect the other way counts as inactive or inconclusive.

For test [1], the target named is Cytochrome P450 3A7 (Homo sapiens) (UniProt P24462). The test is described as follows: Cytochrome P450 family 3 subfamily A member 7 (CYP3A7) small molecule antagonists: luciferase biochemical qHTS assay (AID 1963596). Further: on the % scale 0 is the no-effect control and ±100 the full control effect; nearly all actives have a fitted effect of over 40% in size. Put shortly:
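P450-Glo luminescent assay: CYP3A7 enzyme converts a proluciferin substrate to luciferin, detected by luciferase reagent; light proportional to activity. Compounds in DMSO preincubated 10 min with enzyme-substrate mix at room temperature, then NADPH regeneration added for 1 h.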
In general terms: Quantitative high-throughput screening tests each substance at several concentrations.

The nature of test [2]: Viability qHTS for spleen associated tyrosine kinase inhibitor (SYKi) naive MV4-11 cells (AID 1963823). Further: nearly all actives have a fitted effect of over 40% in size. Further: potency means the concentration at half of the fitted maximal effect. In a few lines: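 Seeding of 500 SYKi-naive MV4-11 cells per well onto pre-dispensed compounds preceded a 72 hr incubation at 37 C. Luminescent CellTiter-Glo signal, read after 10 min at room temperature, reflected viable cells.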
The nature of test [3]: Viability qHTS for spleen associated tyrosine kinase inhibitor (SYKi) drug resistant MV4-11 cells (AID 1963824). Further: nearly all actives have a fitted effect of over 35% in size. Further: potency means the concentration at half of the fitted maximal effect. Put shortly:
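SYK inhibitor-resistant MV4-11 AML cells, 500 per well, added to predispensed compounds and incubated 72 hr at 37 C, 5% CO2. Viability measured by CellTiter-Glo luminescence after 10 min at room temperature.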

Test [4] in a line: Quantitative highthroughput screen to assess conditional lethalithy of SEM cells grown in RPMI1640 with dialyzed fetal bovine serum (RPMI+ds) (AID 1963884). Further: nearly all actives have a fitted effect of over 35% in size. Further: potency means the concentration at half of the fitted maximal effect.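 On Viability: series mostly up to about 46 µM; 100% = DMSO control wells and 0% = empty wells without cells.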 Put shortly: (§1)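 Each medium arm—HPLM with 10% dialyzed FBS, or RPMI1640 with 5 mM glucose and 10% untreated or dialyzed FBS—was screened against an 11-point, 3-fold compound titration for 48 h at 37 °C, with CellTiter-Glo luminescence as endpoint.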

Test [5] is described as follows: Cellular viability qHTS for adrenocortical cancer (ACC) cell line SW-13 (AID 1963989). Further: nearly all actives have a fitted effect of over 65% in size. Further: potency means the concentration at half of the fitted maximal effect.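 On activity (max response): cells grown in serum-free medium with ITS supplement; on the % scale 0 is the no-effect control and ±100 the full control effect.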 Conditions: SW-13 ACC cells viability, CellTiter-Glo, 48 h; activity (max response): active compounds read low. Put shortly: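 Here, serum-free SW-13 cultures were dosed up to 46 uM. Following 48 h, ATP-dependent luminescence (CellTiter-Glo) reported viable cells, and logistic modeling produced IC50 values.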

A short description of test [6]: Cellular viability qHTS for adrenocortical cancer (ACC) cell line NCI-H295R (AID 1963990). Further: nearly all actives have a fitted effect of over 60% in size. Further: potency means the concentration at half of the fitted maximal effect. In a few lines: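 Viability of NCI-H295R after 48 h of treatment (final up to 46 uM) measured through cellular ATP luminescence.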
Test [7] in a line: Quantitative highthroughput screen to assess conditional lethalithy of SEM cells grown in RPMI1640 with unreated serum (RPMI+s) (AID 1963883).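 Further: 100% = DMSO wells and 0% = empty wells without cells; nearly all actives have a fitted effect of over 35% in size.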 In a few lines:
as §1

Cytochrome P450 3A7 (Homo sapiens), sequence (P24462 whole entry, looked up): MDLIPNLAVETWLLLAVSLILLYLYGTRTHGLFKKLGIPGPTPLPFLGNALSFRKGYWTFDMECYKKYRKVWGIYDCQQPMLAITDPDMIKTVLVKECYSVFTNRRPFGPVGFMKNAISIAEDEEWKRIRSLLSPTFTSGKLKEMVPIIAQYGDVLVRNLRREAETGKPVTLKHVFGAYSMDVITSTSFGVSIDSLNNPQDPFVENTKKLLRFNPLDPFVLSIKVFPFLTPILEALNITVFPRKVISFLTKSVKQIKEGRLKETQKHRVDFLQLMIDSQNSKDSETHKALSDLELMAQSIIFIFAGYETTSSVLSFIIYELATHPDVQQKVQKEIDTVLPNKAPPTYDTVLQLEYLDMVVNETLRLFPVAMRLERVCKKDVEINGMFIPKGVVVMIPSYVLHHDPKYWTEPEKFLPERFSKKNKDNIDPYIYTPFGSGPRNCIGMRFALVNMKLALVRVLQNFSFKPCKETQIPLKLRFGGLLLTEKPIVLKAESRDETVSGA

As to `O=C(CO)N1CCC(c2[nH]nc(-c3ccc(Cl)cc3)c2-c2ccncn2)CC1`, the Potency entry in test [1] and in test [6] was “inactive” in each case. The Potency is 2310 nM (active) in test [2], 9.2 µM (active) in test [3] and 13.2 µM (active) in test [4]. For the same compound, the activity (max response) in test [5] is -7.74%.

For `O=C(O)[C@@H](O)[C@H](O)[C@H](O)[C@@H](O)C(=O)O`, the Potency result in test [1], in test [2] and in test [3] was “inactive” throughout. In addition, in test [5], the activity (max response) was 9.05%.

As for `CN(C)CCC(c1ccccc1)c1ccccn1` (centres undefined), the Potency entry in test [1], in test [2] and in test [3] was “inactive” in each case. Further, the activity (max response) in test [5] was 13.1%.

In the case of `O=c1cc(CO)occ1O`, the Potency result in test [1], in test [2] and in test [3] was “inactive” in each case. In test [5], the activity (max response) was 13.4%.

As to `CCN(CC)CCNC(=O)c1cc(Cl)c(N)cc1OC`, the Potency result in test [1], in test [2] and in test [3] was “inactive” each time. In test [5], the activity (max response) was -0.158%.

As for `Nc1cc(=O)[nH]c(N)n1`, the Potency result in test [1], in test [2] and in test [3] was “inactive” in each case. For the same compound, the activity (max response) in test [5] is -6.62%.

As for `OC[C@@H](O)[C@@H](O[C@@H]1O[C@H](CO)[C@H](O)[C@H](O)[C@H]1O)[C@H](O)[C@@H](O)CO`, the Potency entry in test [1], in test [2] and in test [3] was “inactive” throughout. Further, the activity (max response) in test [5] was 1.27%.

Take `COc1cc2c(c(OC)c1OC)-c1ccc(OC)c(=O)cc1[C@@H](NC(C)=O)CC2`: the Potency result in test [1], in test [7] and in test [4] was “inactive” in each case. The Potency in test [2] is 23.7 nM (active) and 18.6 nM (active); in test [3], 16.8 nM (active) and 14.8 nM (active); in test [5], 25.9 nM (active) and 35.5 nM (active); in test [6] it was 92 nM (active) and 100 nM (active).

Consider `Cc1ccc(-c2ccc3ncc4c(c3n2)n(C2CCN(C(=O)[C@H](C)O)CC2)c(=O)n4C)cn1`, for which the Potency result in test [1] was “inactive”. Further, the Potency in test [2] is 65.1 nM (active); in test [3] it was 0.058 µM (active); in test [5], 794 nM (active).

As to `Cn1cc(-c2ccc3c(c2)CCN3C(=O)Cc2cccc(C(F)(F)F)c2)c2c(N)ncnc21`, the Potency entry in test [1] is “inactive”. For the same compound, the Potency was 731 nM (active) in test [2]; 2.06 µM (active) and 4.68 µM (active) in test [3]. Further, the activity (max response) in test [5] is -1.75%.

With `CCCCC(CC)COC(=O)c1ccccc1O` (centres undefined), the Potency entry in test [1] is “inactive”. Besides, the Potency is 596 nM (active) in test [2] and 5.96 µM (active) in test [3]. For the same compound, the activity (max response) in test [5] is 7.38%.

Turning to `C[C@@H]1CCC[C@H](C)N1`, the Potency entry in test [1], in test [2] and in test [3] was “inactive” in each case. Moreover, in test [5], the activity (max response) is 4.32%.

With `CC(O)CN(CCN(CC(C)O)CC(C)O)CC(C)O` (centres undefined), the Potency result in test [1], in test [2], in test [3] and in test [6] was “inactive” in each case. For the same compound, the activity (max response) in test [5] is 5.94%.

`CCCCCOC(=O)Nc1nc(=O)n([C@@H]2O[C@H](C)[C@@H](O)[C@H]2O)cc1F`: the Potency result in test [1], in test [2], in test [3] and in test [6] was “inactive” each time. In addition, the activity (max response) in test [5] is 14.3% and 14.2%.

With `O=C(O)CCNC(=O)c1ccccc1`, the Potency result in test [1], in test [2], in test [3] and in test [6] was “inactive” in each case. The activity (max response) in test [5] was 1.23%.

As to `CCn1cc(C(=O)O)c(=O)c2cnc(N3CCNCC3)nc21`, the Potency entry in test [1] and in test [2] was “inactive” throughout. Also, in test [3], the Potency is 2.99 µM (active). Also, the activity (max response) in test [5] was 3.41%.

As for `Clc1ccc2nsnc2c1NC1=NCCN1`, the Potency result in test [1], in test [2], in test [3] and in test [6] was “inactive” in each case. The activity (max response) in test [5] is -2.56% and -8.39%.

For the compound `CCOC(=O)C(O)c1ccccc1` (centres undefined), the Potency result in test [1], in test [2], in test [3] and in test [6] was “inactive” each time. Moreover, the activity (max response) in test [5] was 4.7%.

For `CN(C)C1CCN(C(=O)c2ccc(NC(=O)Nc3ccc(-c4nc(N5CCOCC5)nc(N5CCOCC5)n4)cc3)cc2)CC1`, the Potency result in test [1] is “inactive”. Further, the Potency in test [2] was 14.6 nM (active); in test [3] it was 0.0184 µM (active); in test [5], 251 nM (active); in test [6], 2.24 µM (active).

As to `O=C(/C=C/c1ccccc1)OCc1ccccc1`, the Potency result in test [1], in test [2], in test [3] and in test [6] was “inactive” throughout. In test [5], the activity (max response) is 5.62%.

In the case of `COc1cc(C(=O)NCc2ccc(OCCN(C)C)cc2)cc(OC)c1OC`, the Potency result in test [1], in test [2] and in test [3] was “inactive” in each case. Further, the activity (max response) in test [5] is -6.7%.

Take `COc1ccccc1N1CCN(CCCNc2cc(=O)n(C)c(=O)n2C)CC1`: the Potency entry in test [1], in test [2] and in test [3] was “inactive” each time. Also, in test [5], the activity (max response) is 2.85%.

For `O=P(O)(O)OCC(O)CO` (centres undefined), the Potency result in test [1], in test [2] and in test [3] was “inactive” throughout. In addition, the activity (max response) in test [5] is 10.4%.

For `OC[C@H]1O[C@@H](O[C@@H]2[C@@H](CO)O[C@](O)(CO)[C@H]2O)[C@H](O)[C@@H](O)[C@H]1O`, the Potency entry in test [1], in test [2] and in test [3] was “inactive” each time. Besides, in test [5], the activity (max response) was 1.01% and 4.87%.

As to `O=C(Nc1ccc(Cl)cc1)Nc1ccc(Cl)c(Cl)c1`, the Potency result in test [1] was “inactive”. In addition, the Potency in test [2] was 9440 nM (active); in test [3], 9.44 µM (active); in test [5], 2590 nM (active).

Take `O=C(O)c1ccc(OCCCOc2ccc(C(=O)O)cc2)cc1`: the Potency entry in test [1], in test [2] and in test [3] was “inactive” throughout. The activity (max response) in test [5] is 5.44%.

Consider `CC(=O)N/N=C/c1ccc([N+](=O)[O-])o1`, for which the Potency entry in test [1] is “inactive”. The Potency in test [2] was 18800 nM (active); in test [3], 23.7 µM (active). Moreover, in test [5], the activity (max response) was 2.1%.

Take `CC(C)(C)C(=O)OCOC(=O)C1N2C(=O)CC2S(=O)(=O)C1(C)C` (centres undefined): the Potency result in test [1], in test [2] and in test [3] was “inactive” each time. For the same compound, the activity (max response) in test [5] is 14.5%.
